CYP2C9 act: CYP2C9 (human) activation; P11712; recombinant CYP2C9, luciferin-H conversion, luminescence; active compounds read high; factor 1 = untreated enzyme, 0 = blocked; activation factor at 5 µM; 96,000 tested, 1.4% active; AID 1024;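 active = activation factor of 2 or more for CYP2C9 at a 5 µM dose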
CYP2C19 inhib: human CYP2C19 inhibition; P33261; CYP2C19 Supersomes, luciferin-H EGE luminescence, 30 min; inhibition, % at 5 µM; 96,000 tested, 21% active;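 active = CYP2C19 inhibition above a set limit at 5 µM in the primary screen, cut at about 50% in these data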
Target sequence (P33261 whole entry, looked up): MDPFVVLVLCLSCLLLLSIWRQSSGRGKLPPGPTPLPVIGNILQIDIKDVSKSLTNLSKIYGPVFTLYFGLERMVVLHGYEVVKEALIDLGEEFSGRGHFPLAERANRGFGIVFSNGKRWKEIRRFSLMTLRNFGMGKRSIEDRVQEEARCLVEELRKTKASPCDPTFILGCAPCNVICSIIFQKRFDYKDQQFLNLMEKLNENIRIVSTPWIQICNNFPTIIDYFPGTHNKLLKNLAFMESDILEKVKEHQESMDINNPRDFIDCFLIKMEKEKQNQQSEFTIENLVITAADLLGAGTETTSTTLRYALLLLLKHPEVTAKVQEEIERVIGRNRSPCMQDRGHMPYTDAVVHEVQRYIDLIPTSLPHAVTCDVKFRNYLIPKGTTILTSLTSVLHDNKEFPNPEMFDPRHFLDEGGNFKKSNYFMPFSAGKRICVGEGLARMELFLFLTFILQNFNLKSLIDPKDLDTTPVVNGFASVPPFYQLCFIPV
PTK2B oligo ant: blocks oligomerization of human Pyk2 in cells; Q293 cells, Pyk2 FERM NanoBiT luminescence; active compounds read low; z-score (the deposit names both 25 µM and 10 µM); 99,000 tested, 0.83% active; AID 1347419;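 active = Z-score of -3 or lower, scaled per plate to the spread of control and sample wells; inactive = z-score above -3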;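 also: negative z-score means lost luminescence so less FERM oligomerization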
CYP2C9 inh: inhibitors of human CYP2C9; CYP2C9 Supersomes, luciferin-H conversion, luminescence; AID 777; P11712; 96,000 tested, 20% active; inhibition, % at 5 µM;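 active = blocking of liver enzyme CYP2C9 beyond about 50% at 5 µM, limit read from the data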
Cav3 T inh: inhibitors of human Cav3.2 T-type calcium channel; O95180; Cav3.2-expressing cells, Fluo-4 calcium fluorescence FDSS; active compounds read low; B-score at 10 µM; 100,000 tested, 4% active; AID 449739;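 active = single-dose well whose peak fluorescence ratio is a statistical outlier from its plate by either plate-standardised score or position-corrected B-score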
CYP2C19 act: increases human CYP2C19 enzyme activity. recombinant CYP2C19, luciferin-H EGE luminescence; active compounds read high; 0 = fully inhibited enzyme, 1 = untreated enzyme. activation factor at 5 µM. 96,000 tested, under 10 active. P33261. AID 1025;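 active = activation factor of at least 2 at 5 µM in the primary screen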
Large screens that a line does not name were inactive. In the library only some 27% were active in any assay of this set; here they are far more common.

O=C(Nc1ccc2c(c1)OCO2)c1c(F)c(F)c(F)c(F)c1F	none
Cc1cccc(-n2ncc3c(N(C)Cc4ccccc4)ncnc32)c1	none (no result: CYP2C9 act, CYP2C19 inhib, PTK2B oligo ant, CYP2C9 inh, CYP2C19 act)
C=C(C)CN1C(=O)C(O)(CC(=O)c2ccc3c(c2)OCCO3)c2ccccc21 (configuration not stated)	CYP2C19 inhib 82
COc1ccc(S(=O)(=O)NCCSc2ccc(C)cc2)cc1OC	CYP2C19 inhib 81.5
Cc1cc(C)n(-c2nc3ccccc3nc2N2CCCCCC2)n1	CYP2C19 inhib 75.2
CCc1nc(SCc2ccc(C(=O)OC)o2)c2c(=O)n(C)c(=O)n(C)c2n1	none (no result: CYP2C9 act, CYP2C19 inhib, PTK2B oligo ant, CYP2C9 inh, CYP2C19 act)
N#CCSc1ncnc2c1cnn2CCO	none
Cc1cc2c(cc1C)CSC(c1ccccc1OC(=O)C(C)(C)C)SC2	CYP2C9 inh 52 (no result: Cav3 T inh)
CC(C)OC(=O)CSc1nnc(-c2cccnc2)n1N	none (no result: Cav3 T inh)
O=c1[nH]c(=S)ccn1C1OC(CO)C(O)C1O (configuration not stated)	none (no result: CYP2C9 act, CYP2C19 inhib, PTK2B oligo ant, CYP2C9 inh, CYP2C19 act)
Cc1[nH]c2ccccc2c1/C=C(\C#N)C(=O)NC(C)c1ccccc1 (configuration not stated)	CYP2C9 act 2.1 (no result: Cav3 T inh)
COC(=O)CSc1nnc(-c2ccc(OC)cc2OC)o1	none
O=C(C1CCN(S(=O)(=O)N2CCOCC2)CC1)N1CCN(c2ccccc2)CC1	none
COc1ccc(C(c2c(O)ccc3ccccc23)N2CCOCC2)c(OC)c1 (configuration not stated)	CYP2C19 inhib 87, CYP2C9 inh 93 (no result: Cav3 T inh)
O=C(CSc1nccn1-c1ccccc1)NCc1ccc2c(c1)OCO2	CYP2C19 inhib 99.7, CYP2C9 inh 98.5
Cc1ccn2c(C(=O)N/N=C\c3ccccc3[N+](=O)[O-])c(C)nc2c1	none (no result: CYP2C9 act, CYP2C19 inhib, CYP2C9 inh, CYP2C19 act)
CCOC(=O)c1c(N)sc2c1CCC(C)C2 (configuration not stated)	none
COC(=O)c1cccc(NS(C)(=O)=O)c1C	none
COc1cc(CC(=O)Nc2ccc(S(=O)(=O)N(C)C)cc2)cc(OC)c1OC	none
COc1ccc(-c2cc(C(F)(F)F)nc(SCC(=O)Nc3cc(C)on3)n2)cc1	none
CN(C(=O)C1CCN(S(=O)(=O)c2cccs2)CC1)C1CCCCC1	none
Cc1nn(CCC#N)c(NC(=O)c2ccc(Cl)cc2Cl)c1P(=O)(Nc1ccc([N+](=O)[O-])cc1)N1CCOCC1 (configuration not stated)	none
Cc1nnc(SCc2ccccc2F)n1NCc1cccs1	CYP2C19 inhib 92.9, CYP2C9 inh 55.4
CC1=C(C(=O)OCc2ccccc2)C(c2ccccc2OS(=O)(=O)c2ccc([N+](=O)[O-])cc2)NC(=O)N1CCCC(=O)O (configuration not stated)	none (no result: CYP2C9 act, CYP2C19 inhib, PTK2B oligo ant, CYP2C9 inh, CYP2C19 act)
O=C(NCc1cccc(Br)c1)C1CC2Cn3c(nc4ccccc43)C2N1c1ccccc1 (configuration not stated)	none (no result: CYP2C9 act, CYP2C19 inhib, PTK2B oligo ant, CYP2C9 inh, CYP2C19 act)
C/C=C/c1ccc(OCCN2C(=O)NC(C)(C)C2=O)c(OC)c1	none
Cc1nn(C(=O)CN2C(=O)c3ccccc3C2=O)c(C)c1Br	none
O=C(O)c1ccc(NS(=O)(=O)/C=C/c2ccccc2)cc1O	CYP2C9 inh 55.0
Cc1ccc(S(=O)(=O)/N=C2/C=C(Sc3ncn[nH]3)C(=O)c3ccccc32)cc1	PTK2B oligo ant -3.19 (no result: CYP2C9 act, CYP2C19 inhib, CYP2C9 inh, Cav3 T inh, CYP2C19 act)
COc1ccc(OCCn2c(NC(=O)c3ccco3)nc3ccccc32)cc1	none
CN(Cc1nc2ccccc2n1C)S(C)(=O)=O	none
CCOC(=O)C1CN(S(=O)(=O)c2cccc(C(F)(F)F)c2)c2cc(CC(=O)OC)ccc2O1 (configuration not stated)	CYP2C19 inhib 79, CYP2C9 inh 60
COc1cccc(C2C(C(=O)OCc3ccccc3)=C(C)Nc3ncnn32)c1OC (configuration not stated)	CYP2C19 inhib 64 (no result: PTK2B oligo ant)
CC1=C(C(=O)OCC(C)C)C(c2cccc(F)c2)N2C(=O)C(C)SC2=N1 (configuration not stated)	CYP2C19 inhib 75, CYP2C9 inh 75, Cav3 T inh -6.1
CC1(C(=O)OCC(=O)c2c[nH]c3ccccc23)CC1(Cl)Cl (configuration not stated)	CYP2C19 inhib 97, CYP2C9 inh 85 (no result: Cav3 T inh)
CCc1c(O)cc2n(c1=O)-c1ccc(Cl)cc1C2(C)C	none (no result: CYP2C9 act, CYP2C19 inhib, CYP2C9 inh, CYP2C19 act)
CCn1c(C(=O)N2CCC(C(=O)NCCCSC3CCCCC3)CC2)cc2sccc21	CYP2C19 inhib 53, Cav3 T inh -7 (no result: PTK2B oligo ant)
COCCCNC(=O)c1cn(CC(C)C)c(=O)c2c1c1ccccc1n2C	none
COc1cccc(C(=O)Nc2ncc3c(n2)CC(C)(C)CC3=O)c1	none
COc1cccc(NC(=O)CSc2nnc(-c3cc(C)n(-c4ccccc4)c3C)o2)c1	CYP2C9 inh 78, Cav3 T inh -3.6
COC(=O)C1CCN(C(=O)c2ccccc2NC(C)=O)CC1	none
CCCOc1cccc(C2/C(=C(/O)c3ccncc3)C(=O)C(=O)N2CCCN(C)C)c1 (configuration not stated)	none (no result: PTK2B oligo ant, Cav3 T inh)
C=CCn1c(CSc2nc3ccccc3s2)nnc1SCC(=O)OCC	CYP2C19 inhib 77
Cc1ccc(C(=O)N(Nc2nc3ccccc3s2)C(=O)c2ccc(C)cc2)cc1	none (no result: CYP2C9 act, CYP2C19 inhib, CYP2C9 inh, Cav3 T inh, CYP2C19 act)
c1ccc(SCc2nc(-c3ccccn3)no2)cc1	CYP2C19 inhib 75.9
CCn1c(N)c(C(=O)NCCCOC)sc1=S	none (no result: Cav3 T inh)
CC(c1ccccc1)n1cc(C(=O)NCc2ccncc2)nn1 (configuration not stated)	CYP2C9 inh 81
O=C(COC(=O)c1cccnc1Nc1ccccc1F)NCCN1C(=O)CSC1=O	CYP2C19 inhib 84
O=C(Oc1ccc(-c2cnc3ccccc3n2)cc1)c1cccc([N+](=O)[O-])c1	CYP2C19 inhib 67
CCOC(=O)C1CCCN(CC(=O)NC2CC2)C1 (configuration not stated)	none
CCCOc1ccc(S(=O)(=O)n2cc(Br)c(=O)[nH]c2=O)cc1	CYP2C9 inh 97.9
COc1cccc(NS(=O)(=O)c2ccc(Br)s2)c1	CYP2C19 inhib 100, CYP2C9 inh 84
COCCNC(=O)COc1ccc(Br)cc1Cl	none
CCCCN(CC)CCCNC(=O)c1cc2c(=O)n(C)c3ccccc3c2n1C	none (no result: CYP2C9 act, CYP2C19 inhib, PTK2B oligo ant, CYP2C9 inh, CYP2C19 act)
COc1ccc(COc2cc(-c3cccc(OC)c3)nc3ccc(N)cc23)cc1	none (no result: CYP2C9 act, CYP2C19 inhib, PTK2B oligo ant, CYP2C9 inh, CYP2C19 act)
CCOC(=O)Nc1ccc2c(c1)N(C(=O)OC)c1ccccc1CC2	CYP2C19 inhib 70, CYP2C9 inh 85
O=C(CCCSc1nc2ccccc2[nH]1)N1CCN(c2ccccc2)CC1	none
c1cnc(Oc2ccc(-c3nnco3)cc2)cn1	CYP2C19 inhib 53.5
COCCN1C(=O)C(=O)/C(=C(/O)c2ccc(S(=O)(=O)N3CCOCC3)cc2)C1c1ccc(C(C)C)cc1 (configuration not stated)	none (no result: PTK2B oligo ant)
CC(=O)N1[C@H](C)C=C[C@]1(Cc1ccccc1)C(=O)O	none (no result: CYP2C9 act, CYP2C19 inhib, PTK2B oligo ant, CYP2C9 inh, CYP2C19 act)

High-throughput results as filed in PubChem BioAssay.
